Pf growth 96h – P. falciparum growth inhibition at 96 hours. P. falciparum luciferase reporter growth, 96 h. Potency, µM (titrated, usually from 28.7 µM), for the others: top-dose activity change, negative = inhibition, actives largely listed as inhibitors. hit rate 6.9% among 320,000. AID 504834; also: potency is read from the fitted curve at half-maximal effect; % is scaled to controls: 0 for no effect and ±100 for the full control effect
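Compounds incubated with erythrocytes infected by luciferase-expressing P. falciparum (2% hematocrit, 0.05% parasitemia final) for 96 hours, 37 C in 5% CO2. Growth inhibition scored as decreased luciferase luminescence.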
HCV inh – inhibitors of hepatitis C virus infection; Huh7.5.1 HCVcc-Cre infection, luciferase reporter, 44 h; Potency, µM (top dose mostly 41.8 µM), for the others: at the highest dose activity change, negative = inhibition, usual class: inhibitors; hit rate 3.4% among 340,000; also: potency is read from the fitted curve at half-maximal effect; % is scaled to controls: 0 for no effect and ±100 for the full control effect
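Infectious HCV cell culture screen: compound-treated cells (1,000/well, pre-plated 4 h) are infected with HCVcc-Cre at roughly 0.5 moi and grown 44 h. Infection is quantified by luciferase signal after 15 min substrate incubation at room temperature.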
SARS PLpro yeast-1 – SARS-CoV PLP inhibition in yeast; S. cerevisiae expressing SARS-CoV PLpro, growth rescue; hit rate 0.19% among 330,000; Potency, µM (top dose mostly 32.9 µM), for the others: at the highest dose activity, positive = growth rescue, usual class: activators; calls by dose curve; also: potency is read from the fitted curve at half-maximal effect; 0% is about no effect; nearly all actives have a fitted effect of over 55% in size
Pf growth 48h – inhibits P. falciparum growth in the first generation, 48 h. hit rate 5.9% among 310,000. P. falciparum luciferase growth in erythrocytes, 48 h. AID 504832. Potency, µM (doses to about 28.7 µM), without a hit: at the highest dose activity change, negative = inhibition, actives largely listed as inhibitors; also: potency is read from the fitted curve at half-maximal effect; % is scaled to controls: 0 for no effect and ±100 for the full control effect
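Parasite viability was followed by luminescence of a genomically integrated firefly luciferase. Cultures held 0.1% parasitemia at 2% hematocrit (final), incubated under 5% CO2 at 37 C.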
AMA1 RON2 block – inhibitors of Plasmodium falciparum AMA1-RON2 interaction; hit rate 0.2% among 360,000; AID 720542; AlphaScreen AMA1-biotinylated RON2 peptide binding; Potency, µM (top dose mostly 58.2 µM), for inactives: at the top dose activity change, negative = inhibition, most hits filed as inhibitors;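 also: potency is read from the fitted curve at half-maximal effect; 0% = vehicle wells and -100% = peptide control; nearly all actives have a fitted effect of over 45% in size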
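AMA1 (3D7) with his tag at 25 nM final met compounds first, then biotinylated RON2 peptide at 25 nM; detection used donor plus acceptor beads, 10 µg/mL apiece, read by AlphaScreen after 30 min at room temperature.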
NS1 inh – blocks influenza NS1 protein function; AID 2326; Potency, µM (doses to about 46.1 µM), without a hit: top-dose activity, positive = more growth; hit rate 0.4% among 270,000; calls by dose curve; also: potency is read from the fitted curve at half-maximal effect; actives are rising curves; nearly all actives have a fitted effect of over 50% in size
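Compounds were scored for reversing the slow growth caused by influenza A NS1 in S. cerevisiae, measured by optical density at 600 nm. Assay medium contained 2% galactose at pH 6.0; NS1-free yeast of the same strain were the positive control.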
SARS PLpro yeast-2 – Rescues yeast growth by inhibiting SARS-CoV PLpro; shares compounds with SARS PLpro yeast-1; yeast expressing SARS-CoV PLpro, growth phenotype rescue; calls only; hit rate 19% among 1,000; AID 652038; call rule not given here
Active calls of the source: *; i = inactive; ? = inconclusive; . = not tested or not shown; + = active, no number; [ ] = another dose, or the depositor's remark. Only some compounds are listed: those with a hit (about 12% of all), similar ones and a draw of the others. Unless noted, calls follow the shape of the dose curve; as a rule, active = well fitted curve in the direction sought with a large enough effect; inconclusive = small, poorly fitted or top-dose-only effect, or another doubt; inactive = no such curve, though single readings can be large; an effect the other way counts as inactive or inconclusive.

SMILES	Pf growth 96h	HCV inh	SARS PLpro yeast-1	Pf growth 48h	AMA1 RON2 block	NS1 inh	SARS PLpro yeast-2
CCOC(=O)C(Cc1ccccc1)C(=O)Nc1cccc(C)c1 (stereo unspecified)	?	20%	22µM*	16%	-2%	-18%	i
Cc1c(C(=O)NCCC#N)sc(=O)n1Cc1ccccc1F	.	.	.	.	8%	.	.
CC(NC(=O)c1ccc(N(C)C)cc1)C1CC2CCC1C2 (stereo unspecified)	.	18%	22µM*	3%	0%	13%	i
O=S(=O)(Cc1cnc(Cl)s1)c1ccccc1	12%	7%	13µM*	4%	3%	1%	i
O=c1[nH]c(=O)n2c(c1-c1ccccc1)OC(CBr)C2 (stereo unspecified)	.	.	.	.	-10%	.	.
CC1CCc2c(cnc3ncnn23)C1 (stereo unspecified)	-10%	16%	5%	-4%	16%	-6%	.
O=C(CCl)Nc1cccc2ncccc12	1%	13µM*	11µM*	2.3µM*	32%	-2%	+
Cc1cc(C)cc(-n2c(C)cc(C(=S)N3CCOCC3)c2C)c1	42%	13%	14µM*	12µM*	-24%	5%	+
COc1cc([N+](=O)[O-])cc(/C=N/NC(=O)C(C)Nc2cccc(C)c2)c1O (stereo unspecified)	-11%	0%	?	20%	72%	-2%	?
COc1cc([N+](=O)[O-])cc(/C=N/NC(=O)c2ccc(C)nc2)c1O	?	?	8.9µM*	33%	-27%	11%	?
O=C(NNC1=C(C(=O)C(F)(F)F)CCC1)c1cccc(O)c1	45%	9%	14µM*	128%	16%	7%	i
COc1ccc(Nc2nnc(SCC3CCCO3)s2)cc1 (stereo unspecified)	?	?	-4%	0%	8%	-4%	.
Cc1ccccc1C(=O)Nc1cccc(C(=O)N/N=C/c2cc(Cl)cc([N+](=O)[O-])c2O)c1	21%	5%	7.9µM*	60%	?	.	?
CCN(CC)c1ccc(/C=N/NC(=O)c2c(Cl)cnn2C)c(O)c1	?	3.5µM*	?	?	31%	-64%	i
CCC(=O)c1ccc(N2CCN(C(=O)c3cc([N+](=O)[O-])ccc3N3CCN(C)CC3)CC2)c(F)c1	9.3µM*	?	?	?	10%	5%	+
Cc1cccc(C(=O)C2CCN(S(=O)(=O)c3cccc(C(=O)O)c3)CC2)c1	16%	4%	9%	-15%	-2%	4%	.
CCC(C(=O)NCCCN1CCOCC1)n1c2ccccc2c2nc(=O)cc(C)n21 (stereo unspecified)	?	21%	-5%	8%	-6%	7%	.
COc1cccc(/C=N/NC(=O)C(=O)N/N=C/c2cccc(OC)c2O)c1O	0%	-14%	?	0%	?	5%	+
CCOc1ccc(-n2c(O)c(/C=N/NC(=O)C3COc4ccccc4O3)c3ccccc3c2=O)cc1 (stereo unspecified)	69%	-4%	11µM*	14%	85%	?	?
Cc1cc(S(=O)(=O)N2CCOCC2)ccc1OCC(=O)NCc1ccccn1	11%	19%	12%	13%	2%	9%	.
O=S(=O)(NCc1ccccc1Cl)c1cccs1	36%	-4%	4%	6%	16%	.	.
CC(=O)Nc1ccc(NC(=O)C2CCN(S(C)(=O)=O)CC2)cc1	.	.	.	.	-8%	.	.
CC1(C)CC(=O)C(C=NCCN2CCN(C(=S)Nc3ccccc3)CC2)=C(O)C1	50%	-4%	?	-9%	23%	-22%	i
O=C(COC(=O)c1ccccc1NCCO)NNC(=O)c1cccs1	37%	?	?	2%	45%	.	i
